From PubChem
mIDH1 inhibitor: qHTS for Inhibitors of mutant isocitrate dehydrogenase 1 (IDH1): qHTS. Isocitrate dehydrogenase [NADP] cytoplasmic (Homo sapiens), O75874. IDH1-R132H enzyme, NADPH consumption, diaphorase/resazurin fluorescence. Potency, µM (titrated, usually from 76.6 µM), without a hit: top-dose activity change, negative = inhibition, hits mostly inhibitors. 390,000 compounds, 0.093% hits; note: nearly all actives have a fitted effect of over 65% in size
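IDH1-R132H (0.5 ug/mL dispensed) in pH 7.5 Tris buffer was preincubated 30 min with compound, then given a substrate mix of 0.016 mM NADPH and 2 mM alpha-KG for 80 min at room temperature; remaining NADPH was read by diaphorase/resazurin fluorescence.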
TrxR1 substrate: qHTS Assay for Substrates of Mammalian Selenoprotein Thioredoxin Reductase 1 (TrxR1): qHTS | purified TrxR1 substrate turnover, NADPH consumption readout | AID 588456, 2011 | 390,000 compounds, 0.01% hits | Potency, µM (series often up to 114 µM), inactives show at the highest dose activity change, negative = substrate turnover; note: nearly all actives have a fitted effect of over 50% in size
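Rat TrxR1, dispensed at 90 nM, was prereduced with 400 uM NADPH (final) for 5 min at ~22 deg C, then incubated with compound 15 min before 400 uM selenite. A first-read NADPH fluorescence drop versus no-compound background flagged substrates.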
PKM2 act: qHTS Assay for Activators of Human Muscle isoform 2 Pyruvate Kinase; purified PKM2, Kinase-Glo ATP luminescence, activation; response scale: 0% is enzyme alone, no compound; Potency, µM (doses to about 57.5 µM), for inactives: at the highest dose activation, usual class: activators; 260,000 compounds, 0.34% hits; AID 1631, 2009; note: nearly all actives have a fitted effect of over 55% in size
Target sequence (P14618 whole entry, looked up, canonical isoform): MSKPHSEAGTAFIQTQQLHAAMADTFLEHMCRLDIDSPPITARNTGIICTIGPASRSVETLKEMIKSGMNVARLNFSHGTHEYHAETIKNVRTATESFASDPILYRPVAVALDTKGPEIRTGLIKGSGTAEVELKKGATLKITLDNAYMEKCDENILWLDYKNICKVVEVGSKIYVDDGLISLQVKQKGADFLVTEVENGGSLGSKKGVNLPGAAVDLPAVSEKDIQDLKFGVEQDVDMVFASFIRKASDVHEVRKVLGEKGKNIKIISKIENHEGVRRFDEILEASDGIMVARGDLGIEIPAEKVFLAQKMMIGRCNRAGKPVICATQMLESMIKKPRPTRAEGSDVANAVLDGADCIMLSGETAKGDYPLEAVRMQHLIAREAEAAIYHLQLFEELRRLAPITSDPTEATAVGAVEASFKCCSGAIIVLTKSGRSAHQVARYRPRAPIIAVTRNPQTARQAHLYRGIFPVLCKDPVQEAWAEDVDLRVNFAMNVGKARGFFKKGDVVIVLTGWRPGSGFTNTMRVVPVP
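Purified hPK-M2 (>95% pure) converted ADP (0.1 mM final) to ATP with 0.5 mM PEP in 50 mM imidazole pH7.2, KCl, MgCl2, Tween 20, BSA; 1 h at room temperature. ATP detected by Kinase-Glo luminescence.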
rTrxR1 inhibitor: qHTS Assay for Inhibitors of Mammalian Selenoprotein Thioredoxin Reductase 1 (TrxR1): qHTS | Thioredoxin reductase 1, cytoplasmic (Rattus norvegicus), O89049 | recombinant rTrxR1, NADPH fluorescence consumption, selenite substrate | Potency, µM (series often up to 114 µM), for the others: at the top dose activity change, negative = inhibition, hits mostly inhibitors | 390,000 compounds, 1% hits | AID 588453, 2011; note: nearly all actives have a fitted effect of over 65% in size
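Rat TrxR1 (90 nM in the dispensed reagent) was pre-reduced with 400 uM NADPH for 5 min at room temperature, then incubated with compound for 15 min. After 400 uM selenite was added, NADPH fluorescence (Ex 340/Em 450 nm) was followed for 8 min.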
Apoferritin bind: qHTS Assay for Identification of Novel General Anesthetics | apoferritin/1-aminoanthracene competitive binding, fluorescence | Potency, µM (titrated, usually from 77.5 µM), without a hit: top-dose activity change, negative = displacement, actives largely listed as inhibitors | 350,000 compounds, 0.074% hits; note: nearly all actives have a fitted effect of over 20% in size
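10 uM apoferritin + 50% sat. 1-AMA, PBS; cpd 10 min RT; Ex380/Em535 endpoint; normalized to free probe vs complex; 4-param Hill fit; propofol titration as pos. ctrl.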
GALK inhibitor: qHTS Assay for Inhibitors of Human Galactokinase (GALK); P51570; Purified GALK, Kinase-Glo residual ATP luminescence; Potency, µM (doses to about 57.5 µM), for the others: at the highest dose activity change, negative = inhibition, hits mostly inhibitors; 270,000 compounds, 0.007% hits; AID 1868, 2009
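Compounds were pin-transferred into ATP buffer (35 uM final), then GALK plus galactose (5 nM, 100 uM final) was added. After 1 h at room temperature, Kinase-Glo Plus was added and luminescence read after 10 min.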
* marks the source's active call; other numbers are inactive results; ? = inconclusive; . = not tested or not shown; [ ] = another dose, or the depositor's remark. Most compounds without a hit are left out; they make up all but 1.3% or so of the library. Calls come from the whole dose curve; as a rule, active = well fitted curve in the direction sought with a large enough effect; inconclusive = small, poorly fitted or top-dose-only effect, or another doubt; inactive = no such curve, though single readings can be large; an effect the other way counts as inactive or inconclusive. % is set by controls: 0 for no effect and ±100 for the full control effect; potency is the fitted concentration of half-maximal effect.

SMILES | mIDH1 inhibitor | TrxR1 substrate | PKM2 act | rTrxR1 inhibitor | Apoferritin bind | GALK inhibitor
Cn1ccsc1=NC(=O)c1ccc(Cl)c([N+](=O)[O-])c1 | 4.8% | 2.5% | . | 12.5% | 10.8% | 0.0%
CCOc1ccc(-c2nnc(SCC(=O)NCc3ccc(Cl)cc3)o2)cc1 | 10.7% | -1.8% | . | 50.1µM* | 4.3% | .
CNC(=O)c1ccc2nc(-c3ccco3)c(-c3ccco3)nc2c1 | . | -5.5% | . | 3.98µM* | . | .
COc1ccc2nc(C)cc(SCC(=O)N/N=C/c3ccc(O)c(O)c3)c2c1 | 2.9% | -7.5% | 25.1µM* | -7.9% | -8.9% | 2.3%
N=C1/C(=C/c2coc3ccccc3c2=O)C(=O)N=C2SC(c3ccco3)=NN12 | -12.0% | -12.9% | 12.6% | 50.1µM* | -11.1% | -2.5%
CN(C)CCN(C(=O)CCS(=O)(=O)c1ccccc1)c1nc2c(F)cccc2s1 | -17.4% | -7.7% | 6.1%[0.46 µM] | 25.1µM* | -11.3% | 0.7%
Cc1cccc(N2CCN(C(=O)c3c(C)oc4ncnc(N5CCCCC5)c34)CC2)c1C | -15.4% | -11.3% | . | 3.5% | -5.3% | .
CCOC(=O)Cn1c(=O)n(CC2CCCO2)c2nc(-c3cc(OC)ccc3OC)nc(C(N)=O)c21 (configuration not stated) | -5.4% | -6.4%[57.1 µM] | . | 0.7%[57.1 µM] | -12.4% | .
O=C(CCCSc1ccccc1)Nc1nc(-c2ccccn2)cs1 | 7.8% | -2.7% | 8.3% | 2.1% | ? | 1.5%
S=C(Nc1cccc2ccccc12)Nc1cccc2ccccc12 | 4.9% | 89.5% | . | 30.4% | . | .
CC1Cc2ccccc2C[N+]1(C)CC(=O)c1cccc([N+](=O)[O-])c1 (configuration not stated) | . | -2.1% | . | -7.2% | . | .
O=[N+]([O-])c1ccc(S(=O)(=O)CC(CN2CCOCC2)N2CCOCC2)cc1 (configuration not stated) | -6.7% | -0.9% | 0.5% | 4.1% | -2.0% | -2.3%
COc1ccc(N2C(=O)CC(NCC#N)C2=O)cc1 (configuration not stated) | 18.4% | 1.3% | 1.2% | 31.6µM* | -3.6% | -0.6%
COc1cc(Nc2ncc3c(n2)CCN(Cc2cc(Br)cs2)C3)cc(OC)c1 | . | -6.3%[57.1 µM] | . | 1.9%[57.1 µM] | 35.5% | .
CC(=O)c1cccc(OCc2cc(C(=O)N(C)C(C)c3ccccn3)no2)c1 (configuration not stated) | -1.1% | 4.2% | -11.0% | 50.1µM* | -20.6% | 5.9%
Cc1c(CC(=O)NCc2ccccc2Cl)c(=O)oc2cc(O)ccc12 | 16.8% | 861.1% | . | ? | 545.3% | .
COc1ccc2nc(-c3ccco3)c(-c3ccco3)nc2c1 | 16.3% | 27.5% | 16.6% | 8.91µM* | 360.5% | -3.7%
NS(=O)(=O)c1ccc(NC(=S)Nc2ccc(S(=O)(=O)N3CCCC3)cc2)cc1 | 3.6% | -2.9%[57.1 µM] | -6.1% | ? | -8.3% | 0.1%
Cc1cc(NC(=O)CCC(=O)N(c2ccc(F)cc2)C(C(=O)NC2CCCC2)c2ccc(C)o2)no1 (configuration not stated) | -17.8% | 2.8% | 5.9% | 21.5% | ? | 1.2%
CN1\C(=C/C=C/C=C/C=[N+](C)C)C(C)(C)c2ccccc21 | 46.5µM* | -8.3% | . | ? | ? | 22.0%
Cc1ccc(-c2csc(N3CCC[C@@H]3C(=O)NCCn3c(C(F)(F)F)nc4ccccc43)n2)cc1 | 20.5% | 7.7% | 1.9% | 11.3% | ? | .
O=C1CN(/N=C\c2ccc([N+](=O)[O-])o2)C(=O)N1 | . | . | . | . | 1.3%[29.3 µM] | .
COc1ccccc1NC(=O)/C=C\c1ccco1 | -6.3% | -3.5% | . | 3.55µM* | 1.6% | 4.0%
COc1ccc(-c2nc3n(n2)C(=O)CC(c2ccco2)S3)cc1 (configuration not stated) | 1.8% | 3.3% | 3.0% | 14.1µM* | -2.8% | -3.0%
